From PMC12136788 come the findings set out here.

The chains are these.
T1: UNK ZnF1-6 (called full-length) (human, UniProt Q9C0B0 30-357)
T1 sequence: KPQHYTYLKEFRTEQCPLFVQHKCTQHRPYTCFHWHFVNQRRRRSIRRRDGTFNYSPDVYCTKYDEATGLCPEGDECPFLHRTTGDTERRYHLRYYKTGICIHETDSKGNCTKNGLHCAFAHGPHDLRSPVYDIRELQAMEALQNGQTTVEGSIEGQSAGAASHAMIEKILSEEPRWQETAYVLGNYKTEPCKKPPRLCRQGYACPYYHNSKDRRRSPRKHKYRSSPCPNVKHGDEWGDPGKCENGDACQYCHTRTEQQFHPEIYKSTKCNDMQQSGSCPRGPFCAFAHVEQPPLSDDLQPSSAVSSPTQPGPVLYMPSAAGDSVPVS

B1: chr7:123692404:123692516:-|CDS|ENSG00000106299|unk|total|mutant (ssRNA)
RNA: GGGAGUUCUACAGUCCGACGAUCCCUGCCUUCUGAUGGGGACCAUCAGGUUCCAACUACUGCAGGAAACAAAGCAGCUCUUUCCGAUCAAAUCCGAGAGGGUGCUCAGCUAAAAAAAGUGGAGCAGAACAGUCGGCCAGUGUCCAACAGAGGAUUGAGCAUCA
B2: chr2:32377587:32377702:+|CDS|ENSG00000115760|unk|FALSE|unique (ssRNA)
RNA: GGGAGUUCUACAGUCCGACGAUCGGUGAAAUGUCAGUAUAUCUCUGCUGUGGAUAAAGUUAUAUUUGUGGAUGAUUAUGCAGUAGGGUGUAGGAAGGACCUUAAUGGAAUCUUGUUGUUAGACACUGCUCUGCAAACUCCAGUCAACAGAGGAUUGAGCAUCA
B3: chr15:69268886:69268987:+|CDS|ENSG00000138604|unk|total|mutant (ssRNA)
RNA: GGGAGUUCUACAGUCCGACGAUCGGAGUUAAAGCUGUGUUUAUGAAUAAACAUGACUGGUAUGAAGAAUAUCCAACCACACCCCGCUCUUUUGUUUUAAAUGGCUUUAUGUAUUCUUUAAUUGGGCUGUAUGACUUAAAAGAACAACAGAGGAUUGAGCAUCA
B4: ENSG00000107863:be:win_3351|CDS|ENSG00000107863|bound_else_gene|NA|bound_elsewhere_windowed (ssRNA)
RNA: GGGAGUUCUACAGUCCGACGAUCAAAAGACAAAGGCACAUGGAGAAAAGGCAUUCCAAGUAUCAUGAGAAAGACAUUUGAGAAAAAGCCAACUGCUACAGGAACUUUCGGCGUCCGACUAGAUGACUGCCCACCAGCUCAUACCAACAGAGGAUUGAGCAUCA
B5: chr1:235448940:235449205:-|3pUTR|ENSG00000162885|unk|total|mutant (ssRNA)
RNA: GGGAGUUCUACAGUCCGACGAUCAACCGAGAAUUCCAUUAAAACCCGUCUUAUGACAGAUAUUAACUGUGUUCAGAUUUUAUCCGGCCCGCCCGUUUCUUUCUAUUUAAUAUUUAAAUCUUAUCAUGAAAUGCAGUGAUGAGCCAACAGAGGAUUGAGCAUCA
B6: chr2:167954955:167954998:-|3pUTR|ENSG00000198648|msi1_unk|FALSE|overlapping (ssRNA)
RNA: GGGAGUUCUACAGUCCGACGAUCGUUGUAUUUAGAAAUUAAUAUACUUAUAAAAUUAAGAUUUAUUAGCCAAACUUGAAUUCUAGUUUUAAAACUGACUGUGAAUUUUAUUUUUCAUAUAUUUAUGCAUUACACACCUUAGCUCAACAGAGGAUUGAGCAUCA
B7: chr2:167954955:167954998:-|3pUTR|ENSG00000198648|msi1_unk|total|mutant (ssRNA)
RNA: B6 RNA with U32C, A33C, U66C, A67C, U83C, A84C, U139C, A140C
B8: chr1:150220393:150220494:-|3pUTR|ENSG00000143401|msi1_unk|FALSE|overlapping (ssRNA)
RNA: GGGAGUUCUACAGUCCGACGAUCAUUGUAUGUAGAGAAAAAUUUUCAUUGACUCCCAUUGUGGAAUUCCCUAGCAAUUUAUUUAGACUUAAUUUUUUAAAUUCAAGCUUACUGUAUUAGUCAUUUUUAGCCCAUAAUUAAAACCAACAGAGGAUUGAGCAUCA
B9: chr1:235448940:235449205:-|3pUTR|ENSG00000162885|unk|FALSE|unique (ssRNA)
RNA: B5 RNA with C26U, C27A, C45U, C46A, C83U, C84A, C88U, C89A, C92U, C93A
B10: chr1:150220393:150220494:-|3pUTR|ENSG00000143401|msi1_unk|total|mutant (ssRNA)
RNA: B8 RNA with U32C, A33C, U71C, A72C, U83C, A84C, U117C, A118C, U127C, A128C
B11: chr4:140550230:140550341:+|CDS|ENSG00000179387|unk|FALSE|unique (ssRNA)
RNA: GGGAGUUCUACAGUCCGACGAUCGAAUUUGACAAGUUUUGGUUUGAAGAAGAACCAGAAAGCAUUAUGUAUUUCAAUUUGUAUAGAGAGAAGUUUCAUGAAAAGAUUAAAGGACUUUUACUGGAUUGUAAUGUAGCACUUACUCAACAGAGGAUUGAGCAUCA
B12: chrX:85861749:85861850:-|3pUTR|ENSG00000188419|msi1|FALSE|unique (ssRNA)
RNA: GGGAGUUCUACAGUCCGACGAUCCUAAUUUAAAAUUUCAGAAAAUGCUAUUAAAGAAUUUUGAUUCAAGUAUUUAAACUGUUUAGUUAUGCAUGCUUCUUAUUAACCGAAAAUGAUAAUACCAUUUAGUUUAGUGAUCAGUAUCAACAGAGGAUUGAGCAUCA
B13: chr5:75599425:75599511:+|3pUTR|ENSG00000122008|msi1_unk|total|mutant (ssRNA)
RNA: GGGAGUUCUACAGUCCGACGAUCGAACCGCUUAAUUAAGAACUCACAGACUUUGACAAAGUGGUAACCCGACUUUUAAUUACCCGAUUCUUCAAAUCCGGCUUAAUGCCUGCCCGCAUGCCAAUCCAAUCCCAUGACUGAUGUCAACAGAGGAUUGAGCAUCA
B14: ENSG00000172071:stop:overlap|stop_codon|ENSG00000172071|stop_codon|NA|stop_codon (ssRNA)
RNA: GGGAGUUCUACAGUCCGACGAUCCAUCGGGAACAAAACAUUCAAGACAGUCCAACAACUCCCAUAGCCCUUUGCCAAGCAAUUAGCCUUAAGUUGUGCUAGCAACCCUAAUAGGUGAUGCAGAUAAUAGCCUACUUCUUAGAACAACAGAGGAUUGAGCAUCA
B15: chr10:92030311:92030412:+|3pUTR|ENSG00000095564|unk|FALSE|unique (ssRNA)
RNA: GGGAGUUCUACAGUCCGACGAUCAUAUAAGAUUGAAACUGUAAAAUAUAUGCAACUGUGUGUUAUUUGUAGGAAAUGGUCACUAGAAAGAGCAAAAGAUUAUUCAGGUAUACAGGUUUUUUUUCAUUGUUUAGGAUUUUAACUCAACAGAGGAUUGAGCAUCA
B16: chr5:75599425:75599511:+|3pUTR|ENSG00000122008|msi1_unk|FALSE|overlapping (ssRNA)
RNA: B13 RNA with C27U, C28A, C68U, C69A, C83U, C84A, C97U, C98A, C113U, C114A

Positions count from the first letter of the chain named. The full ranking holds about 5,800 sequences; the median of “enrichment r” is about 0.68, and the highest 2% start at about 11. The full list was thinned out, with the highest values kept by preference.

The assay deals with T1, UNK ZnF1-6 (called full-length). Kind of assay: nsRBNS (natural sequence RNA bind-n-seq); RBNS binding buffer (assumed for nsRBNS): 25 mM Tris pH 7.5, 150 mM KCl, 3 mM MgCl2, 0.01% Triton X-100, 500 ug/ml BSA, 20 U/ml SUPERase-In, 4 C; UNK is unkempt and MSI1 is Musashi-1; names of the RNAs are library labels; protein concentration not given here; high values mean tight binding.
The molecule B1 registered a binding signal of 0.493 enrichment R.
As to B2, the binding signal was 0.488 enrichment R.
B3 registered a binding signal of 0.547 enrichment R.
Molecule B4 had a binding signal of 0.507 enrichment R.
In the case of B5 it was 2.39 enrichment R; in that of B6, 15.2 enrichment R; in that of B7, 3.43 enrichment R.
In the case of B8 it was 228 enrichment R; in that of B9, 35.6 enrichment R.
The molecule B10 came in with a binding signal of 2.56 enrichment R.
In turn, B11 yielded a binding signal of 0.651 enrichment R.
Molecule B12 showed a binding signal of 2.27 enrichment R.
In the case of B13 it was 0.537 enrichment R.
B14 yielded a binding signal of 1.57 enrichment R.
B15: the binding signal turned out to be 3.36 enrichment R.
In the case of B16 it was 38.5 enrichment R.
